PubChem BioAssay (NCATS)
Records with an inconclusive call do not appear. Entries that show only a call come without a potency. Values without a mark were called inactive. Calls of active or inactive are those of the source. The call rests on the fitted dose curve; in most records, active means well fitted curve in the direction sought with a large enough effect; inconclusive means small, poorly fitted or top-dose-only effect, or another doubt; inactive means no such curve, though single readings can be large; an effect the other way counts as inactive or inconclusive.

Test system: not listed separately
Assay: qHTS to identify inhibitors of the type 1 interferon - major histocompatibility complex class I in skeletal muscle: primary screen against the NCATS Mechanism Interrogation Plate v5.0 (MIPE) Libary (AID 1347411); further: nearly all actives have a fitted effect of over 65% in size; further: potency means the concentration at half of the fitted maximal effect
Settings: iHSKM cells + IFN-b, HiBiT-tagged MHC-I luminescence, 24 h; series mostly up to 45.8 µM
Summary of the method: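 Cells were genome-edited human myoblasts carrying a HiBit tag on endogenous HLA-B. They were treated with IFN-beta (4.0 ng/ml) and titrated compounds (top 46 uM) for 24 hrs before lytic HiBiT detection.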

Row | SMILES | Potency
1 | COCCCOc1cc(C[C@@H](C[C@H](N)[C@@H](O)C[C@H](C(=O)NCC(C)(C)C(N)=O)C(C)C)C(C)C)ccc1OC | inactive
2 | CCCc1cc(C(N)=S)ccn1 | inactive
3 | CNC(=O)c1cc(Oc2ccc(NC(=O)Nc3ccc(Cl)c(C(F)(F)F)c3)cc2)ccn1 | 16.5 µM (active)

Molecular target: Protein phosphatase 1D (Homo sapiens) (UniProt O15297)
Sequence (O15297 whole entry, looked up): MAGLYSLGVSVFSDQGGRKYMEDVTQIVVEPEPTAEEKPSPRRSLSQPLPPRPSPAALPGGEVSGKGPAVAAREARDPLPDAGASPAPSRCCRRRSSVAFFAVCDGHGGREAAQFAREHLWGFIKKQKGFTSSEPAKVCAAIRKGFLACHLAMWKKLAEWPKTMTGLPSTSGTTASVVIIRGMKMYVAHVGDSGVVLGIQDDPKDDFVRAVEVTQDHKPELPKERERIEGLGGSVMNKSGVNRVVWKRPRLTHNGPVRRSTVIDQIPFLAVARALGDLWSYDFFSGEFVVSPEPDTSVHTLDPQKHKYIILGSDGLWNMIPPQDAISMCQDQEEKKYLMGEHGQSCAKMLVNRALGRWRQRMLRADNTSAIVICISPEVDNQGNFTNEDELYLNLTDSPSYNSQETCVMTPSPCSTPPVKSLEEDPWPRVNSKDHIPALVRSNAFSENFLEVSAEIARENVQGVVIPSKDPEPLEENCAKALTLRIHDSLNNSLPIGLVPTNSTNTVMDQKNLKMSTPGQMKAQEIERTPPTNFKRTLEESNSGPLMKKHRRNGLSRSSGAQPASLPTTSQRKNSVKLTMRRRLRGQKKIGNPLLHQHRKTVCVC
Assay: RapidFire Mass Spectrometry qHTS Assay for Modulators of WT P53-Induced Phosphatase 1 (WIP1) (AID 1347424);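 further: amount of dephosphorylated VEPPL-S-QETFS peptide product formed by WIP1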
Settings: WIP1 dephosphorylation of phosphopeptide, RapidFire MS; series mostly up to 63 µM
Summary of the method: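 10 nM WIP1 preincubated with compounds 1 hr at room temperature in pH 7.5 Tris buffer with 30 mM MgCl2, 1 mM TCEP; 2 uM VEPPL-pS-QETFS phosphopeptide for 5 min, formic acid quench; dephosphorylated product quantified by RapidFire MS against labelled standard.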

Row | SMILES | outcome | activity change, negative = inhibition
4 | COc1ccc2cc3[n+](cc2c1OC)CCc1cc2c(cc1-3)OCO2 | inactive | –
5 | O=c1cc(O)c(Cl)c[nH]1 | inactive | –
6 | COc1ccccc1OCC(O)COC(N)=O (stereo not given) | inactive | –
7 | CCN[C@H]1C[C@H](C)S(=O)(=O)c2sc(S(N)(=O)=O)cc21 | inactive | –
8 | CCC(=O)O[C@]1(C(=O)CCl)[C@@H](C)C[C@H]2[C@@H]3CCC4=CC(=O)C=C[C@]4(C)[C@@]3(F)[C@@H](O)C[C@@]21C | inactive | –
9 | COc1cc(NS(=O)(=O)c2ccc(N)cc2)nc(OC)n1 | inactive | –
10 | CC(C)OC(=O)OCOP(=O)(CO[C@H](C)Cn1cnc2c(N)ncnc21)OCOC(=O)OC(C)C | inactive | –
11 | O=P(O)(O)C(O)(Cc1cccnc1)P(=O)(O)O | inactive | –
12 | CC(C)C[C@H](NC(=O)[C@H](CCc1ccccc1)NC(=O)CN1CCOCC1)C(=O)N[C@@H](Cc1ccccc1)C(=O)N[C@@H](CC(C)C)C(=O)[C@@]1(C)CO1 | inactive | –
13 | CNS(=O)(=O)Cc1ccc2[nH]cc(CCN(C)C)c2c1 | inactive | –
14 | COc1cnc(NS(=O)(=O)c2ccc(N)cc2)nc1 | inactive | –
15 | CC(C)Cn1cnc2c(N)nc3ccccc3c21 | inactive | –
16 | CO[C@@]12[C@H](COC(N)=O)C3=C(C(=O)C(C)=C(N)C3=O)N1C[C@@H]1N[C@@H]12 | inactive | –
17 | CC(=O)[C@H]1CC[C@H]2[C@@H]3CC=C4C[C@@H](O)CC[C@]4(C)[C@H]3CC[C@]12C | inactive | –
18 | N[C@@H](C(=O)N[C@@H]1C(=O)N2C(C(=O)O)=C(Cl)CS[C@H]12)c1ccccc1 | – | -1.8% [at 12.6 µM]
19 | CCCCc1oc2ccc(NS(C)(=O)=O)cc2c1C(=O)c1ccc(OCCCN(CCCC)CCCC)cc1 | inactive | –
20 | COc1cccc(N(C)C(=S)Oc2ccc3c(c2)CCCC3)n1 | inactive | –

Row | SMILES | outcome | activity change, negative = inhibition
21 | Cc1onc(-c2ccccc2Cl)c1C(=O)N[C@@H]1C(=O)N2[C@@H]1SC(C)(C)[C@@H]2C(=O)O | inactive | –
22 | CN(C)c1ccc(C(=C2C=CC(=[N+](C)C)C=C2)c2ccc(N(C)C)cc2)cc1 | inactive | –
23 | Nc1nc(N)nc(-c2cc(Cl)ccc2Cl)n1 | inactive | –
24 | CCn1cc(C(=O)O)c(=O)c2cc(F)c(N3CCNCC3)nc21 | inactive | –
25 | C#CCN[C@@H]1CCc2ccccc21 | inactive | –
26 | CCN(C)C(=O)Oc1cccc([C@H](C)N(C)C)c1 | inactive | –
27 | Cc1noc(NS(=O)(=O)c2ccc(N)cc2)c1C | inactive | –
28 | O=C(N[C@H](CO)[C@H](O)c1ccc([N+](=O)[O-])cc1)C(Cl)Cl | inactive | –
29 | CCOCC(O)COc1ccc(NC(=O)CC[S+](C)C)cc1 (stereo not given) | inactive | –
30 | Cc1c(-c2ccc(O)cc2)n(Cc2ccc(OCCN3CCCCCC3)cc2)c2ccc(O)cc12 | inactive | –
31 | COc1ccc(C(=O)CC(=O)c2ccc(C(C)(C)C)cc2)cc1 | inactive | –
32 | O=S(=O)(c1cccc2cnccc12)N1CCCNCC1 | inactive | –
33 | CNNCc1ccc(C(=O)NC(C)C)cc1 | inactive | –
34 | COCCCOc1cc(C[C@@H](C[C@H](N)[C@@H](O)C[C@H](C(=O)NCC(C)(C)C(N)=O)C(C)C)C(C)C)ccc1OC | inactive | –
35 | CCCc1cc(C(N)=S)ccn1 | inactive | –
36 | Cc1cccc(Nc2ccncc2S(=O)(=O)NC(=O)NC(C)C)c1 | inactive | –
37 | CNC(=O)c1cc(Oc2ccc(NC(=O)Nc3ccc(Cl)c(C(F)(F)F)c3)cc2)ccn1 | inactive | –

Molecular target: Protein phosphatase 1D (Homo sapiens) (UniProt O15297)
Assay: Rhodamine-PBP qHTS Assay for Modulators of WT P53-Induced Phosphatase 1 (WIP1) (AID 1347425)
Settings: recombinant WIP1, Rhodamine-PBP phosphate fluorescence, real-time; series mostly up to 57.5 µM
Summary of the method: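 Steps: enzyme with Rh-PBP sensor and compounds, room-temperature incubation of 1 hr, baseline read, addition of VEPPL-pS-QETFS (10 uM final), kinetic fluorescence reads at 525/598 nm. Activity equals final minus baseline signal.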

Row | SMILES | outcome | activity change, negative = inhibition
38 | COc1ccc2cc3[n+](cc2c1OC)CCc1cc2c(cc1-3)OCO2 | inactive | –
39 | COc1ccccc1OCC(O)COC(N)=O (stereo not given) | inactive | –
40 | COc1cc(NS(=O)(=O)c2ccc(N)cc2)nc(OC)n1 | inactive | –
41 | CC(C)OC(=O)OCOP(=O)(CO[C@H](C)Cn1cnc2c(N)ncnc21)OCOC(=O)OC(C)C | inactive | –
42 | CNS(=O)(=O)Cc1ccc2[nH]cc(CCN(C)C)c2c1 | inactive | –
43 | COc1cnc(NS(=O)(=O)c2ccc(N)cc2)nc1 | inactive | –
44 | CO[C@@]12[C@H](COC(N)=O)C3=C(C(=O)C(C)=C(N)C3=O)N1C[C@@H]1N[C@@H]12 | inactive | –
45 | COc1ccc(-c2ccc3cc(C(=O)O)ccc3c2)cc1C12CC3CC(CC(C3)C1)C2 | inactive | –
46 | N[C@@H](C(=O)N[C@@H]1C(=O)N2C(C(=O)O)=C(Cl)CS[C@H]12)c1ccccc1 | – | 10.7% [at 11.5 µM]
47 | CCCCc1oc2ccc(NS(C)(=O)=O)cc2c1C(=O)c1ccc(OCCCN(CCCC)CCCC)cc1 | inactive | –
48 | COc1cccc(N(C)C(=S)Oc2ccc3c(c2)CCCC3)n1 | inactive | –
49 | Cc1onc(-c2ccccc2Cl)c1C(=O)N[C@@H]1C(=O)N2[C@@H]1SC(C)(C)[C@@H]2C(=O)O | inactive | –
50 | CCn1cc(C(=O)O)c(=O)c2cc(F)c(N3CCNCC3)nc21 | inactive | –
51 | CCN(C)C(=O)Oc1cccc([C@H](C)N(C)C)c1 | inactive | –
52 | Cc1noc(NS(=O)(=O)c2ccc(N)cc2)c1C | inactive | –
53 | O=C(N[C@H](CO)[C@H](O)c1ccc([N+](=O)[O-])cc1)C(Cl)Cl | inactive | –
54 | Cc1c(-c2ccc(O)cc2)n(Cc2ccc(OCCN3CCCCCC3)cc2)c2ccc(O)cc12 | inactive | –
55 | Cc1cccc(Nc2ccncc2S(=O)(=O)NC(=O)NC(C)C)c1 | inactive | –
